Results: the supplement of paper PMC6555819

Experiments:
Experiment in all cases: PBM binding z-score (relative to random genomic background probes); higher = stronger binding; sequences stand for … in GC…GCGATTGACAGCGTAGAATGAAGG
[1] = tested on: PPARg:RXRa DBDmut IVT, anti-RXR (DBD mutation: RXRa K156A/R161A, NR concentration 270 nM, RXRa partner concentration 90 nM)
In short: (§1)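 The probes on custom Agilent 4×180K protein-binding microarrays were double-stranded, with 34-nt variable regions bearing direct-repeat seeds, single-nucleotide variants, half-site ablations and random human genomic background sequences. Incubation lasted 1 h with ligand-free nuclear receptor dimers in PBS pH 7.4, 2% milk, 0.02% Triton X-100, 1 mM DTT, 0.2 mg/mL BSA and 0.4 mg/ml salmon testes DNA. Antibodies against each partner (one per run) detected bound dimers, and fluorescence scans were regression-normalized. Binding z-scores take the random background probes as reference.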

[2] = tested on: PPARg:RXRa IVT, anti-PPARg (NR concentration 270 nM, RXRa partner concentration 90 nM)
In short: as §1

[3] = tested on: PPARg DBDmut:RXRa IVT, anti-PPARg (DBD mutation: PPARg1 K132A/R137A, NR concentration 270 nM, RXRa partner concentration 90 nM)
In short: as §1

[4] = tested on: PPARg DBDmut IVT, anti-PPARg (DBD mutation: PPARg1 K132A/R137A, NR concentration 270 nM)
In short: as §1

[5] = tested on: PPARg homodimer (NR concentration 180 nM)
In short: as §1

[6] = tested on: PXR:RXRa (NR concentration 270 nM, RXRa partner concentration 90 nM)
In short: as §1

[7] = tested on: PXR homodimer (NR concentration 270 nM)
In short: as §1

[8] = tested on: RARa:RXR (NR concentration 270 nM, RXRa partner concentration 90 nM)
In short: as §1

[9] = tested on: RARa homodimer (NR concentration 270 nM)
In short: as §1

[10] = tested on: RARb:RXRa (NR concentration 270 nM, RXRa partner concentration 90 nM)
In short: as §1

Sequence | PBM binding z-score [1] | PBM binding z-score [2] | PBM binding z-score [3] | PBM binding z-score [4] | PBM binding z-score [5] | PBM binding z-score [6] | PBM binding z-score [7] | PBM binding z-score [8] | PBM binding z-score [9] | PBM binding z-score [10]
TCTTGTCGATCAAAGGTTAAGAAAGCCGAAGCCT | 1.37 | 2.3 | -0.0137 | 0.486 | 0.668 | 1.62 | -0.394 | 2.19 | -0.0364 | 1.91
CGTCAAAGTACAAGGTAACGTAACAGAAAGCAGC | 0.112 | 0.638 | -0.0581 | -0.118 | 0.323 | -0.0227 | -0.131 | 0.281 | 0.369 | 1.1
CTGACTGGGGCAAAGGTTACCATACTCAGTACGA | 6.27 | 6.51 | 0.767 | 0.374 | 1.19 | 2.61 | 0.266 | 4.17 | 0.228 | 2.67
ATCTCTACGTAAAGATAGTTCAGTGAATGCAAAT | -0.595 | 0.188 | 0.317 | 1.43 | -0.705 | 0.115 | 0.219 | -0.211 | 0.168 | 0.474
CAAACTAGGTCAAGCGGTCAAAGTCCGCTTCCCG | 8.54 | 8.61 | 4.37 | 1.14 | 3.03 | 2.21 | 0.102 | 3.33 | 0.747 | 4.62
TCGAGTAGGTGACCAATGGGGCATTCAGCTTTCT | 4.22 | 3.6 | -0.451 | -1.19 | -0.701 | -0.233 | -1.05 | -0.0879 | -1.72 | 0.567
CCTGCTAGGTTATGGTCAGCTAATCTACAGTATG | 1.28 | 0.468 | -0.113 | 0.438 | -0.1 | -0.197 | -0.354 | -0.233 | 0.0671 | 1
TCAGACAGGTGAATGTAACTCAGGTACGCAGTCG | 2.43 | 0.904 | -0.264 | -0.0774 | 0.0893 | 0.012 | -0.109 | 0.0859 | -0.00412 | 0.652
ATATGTAGGTTATCGGGTCATTCGGTTTGCGCAT | 7.54 | 7.29 | 1.79 | 2.8 | 2.29 | 3.5 | 5.62 | 3.42 | 1.12 | 2.45
TCGAGTAGGTTAGTCGGGGCAGTCAGCCAACATA | 2.19 | 1.95 | -0.923 | -0.0532 | -0.451 | -0.323 | -0.507 | 0.0728 | -0.469 | 0.59
ATACCGAGGTGATCGTGAGGTCGTTGATACTAAC | 0.567 | 1.31 | 0.104 | 1 | 0.847 | 3.62 | 1.35 | 2.39 | -0.522 | 1.4
ACTAGCAGGCCGAGTTTGGGTCACTCAAACAAAG | -0.462 | 0.793 | -0.125 | -0.727 | -0.382 | 0.617 | -0.458 | 1.21 | -1.01 | 1.29
GCTAGCAGGCCGTTTGGGTCACTCAATGACGGGC | -0.553 | -0.27 | -1.62 | -1.46 | -0.598 | 0.292 | -0.556 | 0.575 | -1.38 | 1.14
GAGACTGGGGCATCAGCAGGTTACCATAACTTAA | 4.76 | 4.68 | 0.663 | 0.792 | 0.579 | 0.391 | 0.295 | 0.706 | -0.0469 | 1.09
ACAGACAGGTGTGTGAAGGTAACTCAGCTGGACG | -0.215 | -0.0763 | -0.159 | -0.168 | -0.299 | -0.399 | -0.457 | -0.395 | -0.0972 | -0.265
GGAAGGAGGGCATTCGAGTTGATAGCATGGCGAT | 3.26 | 2.42 | -0.146 | 0.314 | 0.39 | 3.38 | 1.3 | 0.52 | -0.113 | 1.56
GGAACGAGGGCAAAGTTGATAGCCTCTGTCGACG | 4.2 | 4.33 | -0.184 | -0.449 | 0.223 | 1.1 | -0.21 | 1.37 | -0.637 | 2.24
TAGCCTAGGTCATTCAGGGGCCAGTAAAGAAAGC | 1.81 | 3.14 | 0.536 | 0.653 | 1.04 | 2.39 | -0.023 | 3.28 | 0.0478 | 3.86
TCTCGGAGCACACGAAAGGTCAGAGCTCGACATC | 0.786 | 0.883 | -0.964 | -0.475 | 2.57 | 3.52 | -0.0353 | 4.12 | 0.999 | 3.45

Sequence | PBM binding z-score [1] | PBM binding z-score [2] | PBM binding z-score [3] | PBM binding z-score [4] | PBM binding z-score [5] | PBM binding z-score [6] | PBM binding z-score [7] | PBM binding z-score [8] | PBM binding z-score [9] | PBM binding z-score [10]
CTGCCTAGGTCAGGGCCAGTATAGGAGGAACGTT | 1 | 1.46 | -0.75 | -0.806 | 0.559 | 0.208 | -0.739 | 0.901 | -0.655 | 3.38
CCTCGGAGGACAACAGGAGGTCTGAGCTGCCAGA | -0.107 | -0.71 | -1.05 | -1.49 | -0.258 | -0.738 | -0.871 | -0.635 | -0.516 | 0.983
TTACAAAGGTGAAGGTCGTTGATCCCTCTGTAGA | 2.62 | 3.97 | 0.246 | 0.134 | 1.47 | 2.32 | 0.241 | 2.74 | 0.198 | 3.56
TTACCAAGGTGAAAGGTCGTTGACGCACGCCTTG | 2.81 | 4.77 | 0.591 | 0.0484 | 2.15 | 4.13 | 0.552 | 5.9 | -0.179 | 3.21
GCCTATAGGTAATACAAGGTGAAAGTCCGATTGT | 1.99 | 1.53 | 0.858 | 0.233 | 0.234 | 0.642 | 0.00334 | 0.994 | -0.186 | 0.666
TTTGCTAGGTCAGTTGGTCAGCTAACGAGCTGCC | 3.23 | 3.87 | -0.438 | -0.0692 | 0.648 | 0.0416 | -0.599 | 0.42 | -0.935 | 3.31
CATCCTAGGTCAGGGCCAGTATAGGAGGAACGTT | 3.29 | 3.82 | 0.575 | -0.518 | 1.36 | 0.842 | -0.294 | 1.65 | 0.477 | 3.65
ATCTCTATGTAAAGTTCAGTGAAAGATCGATAGA | -0.231 | 0.863 | 0.912 | 1.04 | 1.11 | 1.92 | 2.03 | 1.18 | 1.46 | 2.55
CTACCAAGGTGAAAAAGGTCGTTGATTACTATTC | 1.42 | 1.39 | 0.0289 | -0.0502 | 0.878 | 2.31 | 1.09 | 2.56 | 0.555 | 2.02
AGTCAAAGTTCGGGACGAGGTAACGTAAAGCACG | -0.421 | 0.748 | 0.226 | -0.0246 | 0.441 | 0.716 | 0.0422 | 0.869 | -0.0634 | 1.86
CCTACTCGGCCACGAAAGGTCATTGATTCAGTGA | 2.57 | 2.28 | -0.0183 | -0.203 | 3.66 | 5.12 | 1.83 | 5.43 | 1.61 | 4.03
CGAACGAGGGCATGTGTTGATAGCAAATGCCGAT | 2.61 | 1.67 | 0.15 | -0.912 | 0.123 | 0.241 | -0.168 | 0.367 | 0.149 | 1.81
TCAGACAGGTGAAGGTCACTCAGGTACGCAGTCG | 3.07 | 2.84 | 0.351 | 0.266 | 2.38 | 4.02 | 0.556 | 3.78 | 0.971 | 4.01
CAAACTAGGTCAAGGTCAAAGGCGGTTTGTGCCA | 8.62 | 8.69 | 1.56 | 1.08 | 4.11 | 4.86 | 2.19 | 5.36 | 1.25 | 5.02
GCTGCTAGGTCAGGTTGGTCCGCTAACGGGTACG | 2.43 | 2.33 | -0.695 | -0.237 | 0.526 | 0.421 | -0.826 | 0.786 | -0.467 | 3.27
ATCTCTAGGTAAGACTCATTTCAGTGAAGAACGC | 2.23 | 1.3 | 0.559 | 1.36 | 1.13 | -0.0936 | 0.605 | 0.211 | 1.77 | 0.27
GCTAGTTGCTCAGTAAAAGGTCACACACCGGTCG | 0.44 | 1.7 | -0.262 | 0.0665 | 2.95 | 4.84 | 0.686 | 5.72 | 1.56 | 4.1
TCGAGTAGGTTACCAATGGGGCATTCAACTTTCT | 3.18 | 3.11 | -0.0959 | -0.457 | 0.301 | 0.506 | -0.241 | 0.916 | -0.285 | 1.14
CGTCCAAGGTCAAGGTCAGTGTAAGAGACTCGAA | 3.46 | 4.48 | 2.06 | 0.0248 | 3.45 | 5.09 | 1.07 | 5.28 | 2.14 | 5.47
